Compound activity: PubChem BioAssay, National Center for Advancing Translational Sciences (NCATS)
Hits are enriched below; roughly 6.1% of the tested compounds scored in any of these assays.
Gal4-VP16 FLuc: Gal4-VP16 reporter inhibition counter-screen. Drosophila S2 Gal4-VP16 UAS-luciferase, luminescence, 20 h. Potency, µM (top dose mostly 53.6 µM), for inactives: top-dose activity, negative = inhibition, actives largely listed as inhibitors. hit rate 3.5% among 310,000. AID 2546;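 further: Gal4-VP16 expression switched on by copper sulfate through the metallothionein promoter; on the % scale 0 is the no-effect control and ±100 the full control effect; nearly all actives have a fitted effect of over 50% in size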
HepG2 tox: counter-screen for TGF-b inhibitors: cytotoxicity in HepG2 cells; HepG2 CAGA-GFP viability, ATP luminescence, 18 h; Potency, µM (titrated, usually from 46.1 µM), inactives show at the highest dose activity change, negative = cytotoxicity, most hits filed as cytotoxic; hit rate 0.76% among 410,000
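CellTiter-Glo luminescence gave cytotoxicity after 18 hours at 37 degrees C. The cells were HepG2 CAGA-GFP in 1% FBS DMEM, stimulated with 500 pg/mL TGF-beta after compound addition. %Activity was normalised to no-cell wells (complete cell-killing) and DMSO (no toxicity), and curves were fitted and classified.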
ATXN2 expr inh: reduces ATXN2 reporter expression in HEK-293 cells | HEK-293 ATXN2-luciferase reporter, luminescence, 24 h | Potency, µM (top dose mostly 57 µM), without a hit: at the highest dose activity change, negative = inhibition, usual class: inhibitors | hit rate 0.72% among 360,000 | AID 1745845; further: on the % scale 0 is the no-effect control and ±100 the full control effect; nearly all actives have a fitted effect of over 55% in size
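ATXN2-luciferase reporter cells (luciferase flanked by upstream and downstream ATXN2 gene portions) were treated 24 h at 37 °C with compounds at up to 57 uM. SteadyGlo luminescence gave expression; GF-AFC fluorescence gave viability.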
ATXN viability: viability counter-screen for ATXN expression inhibitors. hit rate 0.49% among 400,000. AID 651635. Potency, µM (series often up to 56.7 µM), most hits filed as cytotoxic. S2 cells (HEK-293 line with an ATXN2-luciferase reporter) viability, CellTiter-Fluor protease fluorescence, 24 h; further: nearly all actives have a fitted effect of over 40% in size
TGFb SMAD3 inh: blocks TGF-b signaling; Potency, µM (series often up to 46.1 µM), inactives show at the highest dose activity, negative = inhibition, most hits filed as inhibitors; hit rate 1.2% among 410,000; HepG2 CAGA-GFP TGF-b/SMAD3 reporter, GFP fluorescence, 18 h; TGF-beta stimulated, 500 pg/mL final; further: on the % scale 0 is the no-effect control and ±100 the full control effect; nearly all actives have a fitted effect of over 65% in size
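HEPG2 CAGA-GFP, 1000 cells/well; 2 h settle, 37 C; cpd via pin tool; TGF-b 500 pg/mL final; 18 h, 37 C; GFP imaging ex488/em500-530; %Activity normalised to -TGF-b and +DMSO controls; CRC fit, curve class.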
RORg inh: ROR gamma (mouse) transcription inhibition; P51450; Drosophila S2 Gal4-RORgamma UAS-luciferase reporter, 20 h; Potency, µM (doses to about 53.6 µM), for the others: at the highest dose activity change, negative = inhibition, usual class: inhibitors; hit rate 5.4% among 310,000; AID 2551; further: on the % scale 0 is the no-effect control and ±100 the full control effect; nearly all actives have a fitted effect of over 60% in size
Target sequence (P51450 whole entry, looked up, the tested form may be a part): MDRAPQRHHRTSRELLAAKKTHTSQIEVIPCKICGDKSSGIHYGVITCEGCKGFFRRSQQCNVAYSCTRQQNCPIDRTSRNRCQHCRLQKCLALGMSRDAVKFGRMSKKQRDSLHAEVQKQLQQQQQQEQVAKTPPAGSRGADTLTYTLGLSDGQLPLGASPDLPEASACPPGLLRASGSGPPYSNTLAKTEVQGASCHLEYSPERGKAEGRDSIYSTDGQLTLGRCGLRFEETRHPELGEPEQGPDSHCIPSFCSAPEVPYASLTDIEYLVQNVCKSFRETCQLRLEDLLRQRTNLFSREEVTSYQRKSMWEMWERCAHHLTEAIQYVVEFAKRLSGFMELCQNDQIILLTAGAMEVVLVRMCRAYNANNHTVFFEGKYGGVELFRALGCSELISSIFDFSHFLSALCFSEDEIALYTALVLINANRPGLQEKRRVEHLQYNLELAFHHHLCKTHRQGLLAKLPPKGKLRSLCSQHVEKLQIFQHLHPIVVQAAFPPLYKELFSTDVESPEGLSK
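Using a luciferase readout, inhibitors were identified by reduced reporter activity in Drosophila cells coexpressing a copper-inducible Gal4–ROR gamma fusion and UAS-driven Photinus luciferase, incubated 20 hr after 700 uM copper sulfate.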
* = called active by the depositor; i = inactive; ? = inconclusive; nt = no result shown; [ ] = remark or other dose. The call rests on the fitted dose curve; in most records, active means well fitted curve in the direction sought with a large enough effect; inconclusive means small, poorly fitted or top-dose-only effect, or another doubt; inactive means no such curve, though single readings can be large; an effect the other way counts as inactive or inconclusive. Potency means the concentration at half of the fitted maximal effect.

SMILES	Gal4-VP16 FLuc	HepG2 tox	ATXN2 expr inh	ATXN viability	TGFb SMAD3 inh	RORg inh
O=C(N=Nc1c(O)n(Cc2ccccc2)c2ccccc12)c1ccc(O)cc1	-26.1%	-4.7%	55.2%	?	?	?
CN(C)NC(=S)NC1CCS(=O)(=O)C1 (configuration not stated)	-13.8%	8.9%	-0.4%	i	-18.5%	-25.7%
CCCC(c1c(C)n(C)n(-c2ccccc2)c1=O)c1c(C)n(C)n(-c2ccccc2)c1=O	-12.5%	11.2µM*	-1.3%	i	-6.0%	-9.6%
Oc1ccc(CN2CCCCC2)c2cccnc12	7.94µM*	-59.7%	20µM*	12.6µM*	3.16µM*	7.08µM*
O=C1CCN(C(=O)c2cccs2)c2ccccc21	3.3%	-7.1%	8.7%	?	-3.1%	-11.5%
CCc1ccc(NC(=O)C2CCN(S(=O)(=O)c3ccc4[nH]c5c(c4c3)CCCCC5)CC2)cc1	nt	-15.9%	nt	nt	0.0%	nt
COc1ccc(N2C(=O)/C(=C\c3ccco3)N=C2SCC(=O)N(C(C)C)C(C)C)cc1Cl	10µM*	6.7%	-12.7%	?	0.0%	?
COc1cc(/C=N/NC(=S)Nc2cccc(S(=O)(=O)N(C)C)c2)ccc1O	3.55µM*	9.2%	30.5%	i	3.3%	3.55µM*
O=C(/C=C/c1ccco1)Nc1ccccc1N1CCOCC1	?	7.7%	2.6%	i	20.3%	43.3%
Cc1cc(C)c(S(=O)(=O)NCC(c2ccc(N(C)C)cc2)N2CCOCC2)c(C)c1 (configuration not stated)	nt	-26.8%	nt	nt	?	nt
COc1ccccc1N1CCN(C2=Nc3cccc4cccc2c34)CC1	?	-20.3%	29.2%[11.3 µM]	?	-13.6%	15.8µM*
Cn1cccc1/C=N/NC(=O)c1cccs1	?	-28.3%	nt	i	-15.5%	?
CC(Cc1cccs1)NC(=O)Nc1ccccc1 (configuration not stated)	22.5%	-9.7%	10.2%	i	-13.8%	18.9%
CN(C)C(=O)CSc1ncnc2scc(-c3ccccc3)c12	-5.9%	-7.8%	7.3%	i	-8.2%	32.9%
COc1cc(NC(=O)Cn2nc3c(cc2=O)CC(C)CC3)cc(OC)c1OC (configuration not stated)	nt	-3.9%	nt	nt	-6.4%	nt
Cc1ccc(-c2ccnc(-n3ncc(C(=O)NCCN4CCOCC4)c3C3CC3)n2)o1	nt	nt	nt	i	nt	nt
Cc1n[nH]c(C)c1S(=O)(=O)N1CCCC(C(=O)Nc2ccc(Cl)cc2)C1 (configuration not stated)	nt	-4.5%	?	?	?	nt
COc1ccccc1NC(=O)C1=C(C)Nc2nnnn2C1c1ccccc1OC (configuration not stated)	0.1%	2.5%	-0.2%	i	-5.2%	-0.4%
CCOC(=O)c1c(S(=O)(=O)NCC(=O)Nc2ccc(C)c(N(C)C)c2)c(C)n(C)c1C	nt	-12.9%	4.8%	i	-20.9%	nt
O=C(O)[C@H](Cc1ccccc1)NC(=O)N1CCOCC1	-0.5%	-1.4%	3.8%	i	-3.7%	5.01µM*
CC(C)c1ccc(-c2noc(SCC(=O)N3CCCCC3)n2)cc1	nt	-13.7%	0.0%	?	1.3%	nt
CCN=C1NN=C(c2cc(C)n(Cc3ccco3)c2C)CS1	?	-11.4%	?	i	-9.2%	0.282µM*
COc1ccc(OC)c(NC(=O)CS(=O)(=O)Cc2ccccc2)c1	nt	13.6%	2.1%	i	19.6%	nt
Oc1cc(NCc2ccc(Cl)cc2)cc2cccnc12	nt	-44.7%	-2.4%	i	-27.3%	nt
CCN(CC)CCC(c1cc(OC)c(OC)c(OC)c1)c1c(OC)cc(OC)c2ccc(=O)oc12 (configuration not stated)	-2.8%	-25.0%	-6.7%	?	-4.2%	16.3%
SMILES	Gal4-VP16 FLuc	HepG2 tox	ATXN2 expr inh	ATXN viability	TGFb SMAD3 inh	RORg inh
COc1ccc(C=C2C(=O)c3ccccc3C2=O)cc1O	?	-24.7%	1.1%	i	13.5%	?
Cc1n[nH]c(=O)nc1N/N=C/c1ccc(O)c([N+](=O)[O-])c1	?	-28.2%	0.5%	i	-5.1%	11.2µM*
COc1cccc(/C=N/NC(=O)c2c(-c3ccccc3)noc2C)c1O	2µM*	-43.3%	?	?	-21.2%	0.355µM*
COC(=O)NC1C=CCCC1C(C)=O (configuration not stated)	0.4%	nt	nt	nt	nt	-1.4%
C=CCc1cccc(CNc2cnc3ccccc3c2)c1O	7.08µM*	-18.7%	nt	?	?	?
O=C(/C=C/c1ccccc1O)c1ccco1	11.2µM*	-57.3%	-3.5%	i	?	7.94µM*
O=C(CSC1=NNC(c2ccccn2)S1)Nc1cccc(Cl)c1 (configuration not stated)	12.6µM*	-4.8%	?	i	-24.1%	3.55µM*
COc1ccc(-c2cc(C(=O)N3CCCC3)no2)cc1	10µM*	-16.8%	8.91µM*	i	-19.7%	3.98µM*
COc1ccc(CNC(=S)NCc2ccc(F)cc2)cc1	?	-11.8%	-17.4%	i	-16.2%	11.2µM*
Cc1oc(-c2nc3ccccc3n2C)cc1C(=O)c1ccccc1	?	-48.3%	-28.2%	i	-0.9%	11.2µM*
COc1ccc(CCC(=O)NO)cc1	nt	4.5%	nt	nt	26.7%	nt
Cc1ccc(-n2ncc3c(Nc4cccc(C)c4C)ncnc32)cc1	nt	-11.6%	44.3%	i	3.7%	nt
COc1cc(OC)c(NC(=O)CC(C)S(=O)(=O)c2ccc3c(c2)NC(=O)CO3)cc1Cl (configuration not stated)	nt	7.0%	-0.2%	i	-5.2%	nt
COc1cccc(CNC(=O)c2nnc(Cc3ccc(Cl)cc3)o2)c1	nt	-3.2%	-7.3%	i	1.3%	nt
CC(=O)OC1[C@H](Oc2c(O)c(C)c3c4c2[C@@H](C)CC[C@@H]4[C@@H](C)C[C@@H]3C=C(C)C)OC[C@@H](O)[C@@H]1O (some centres not stated)	nt	-48.1%	3.2%	i	11.2µM*	nt
COc1ccc(CNC(=S)NC(C)CCc2ccccc2)cc1 (configuration not stated)	14.1µM*	-21.8%	?	i	-19.8%	3.16µM*
Cc1cc(CNC(=O)c2cnn(-c3ncc4c(n3)-c3ccccc3CCC4)c2C2CC2)on1	nt	nt	nt	i	nt	nt
